Consider seven compounds from PubChem BioAssay (NCATS).

Assay [1] has as its target Lysosomal acid glucosylceramidase (Homo sapiens) (UniProt P04062). In words: Glucocerebrosidase-p2 (AID 348; in the data active = potency below about 10 µM; note: potency is the fitted concentration of half-maximal effect). The following applies: purified GBA, blue fluorogenic substrate, 40 min. Put shortly: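 Normal human glucocerebrosidase (0.2 nM) with blue fluorogenic substrate (80 uM final) in citrate/phosphate pH 5.9 with 10mM sodium taurocholate, 0.01% tween-20; 40 min RT, NaOH/glycine stop; fluorescence Ex 365/Em 440; AC50 from a titration from 0.6 nM upwards.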

A short description of assay [2]: AP1 Signaling Pathway (AID 357). Note: % is set by controls: 0 for no effect and ±100 for the full control effect. The following applies: ME-180 AP-1-bla reporter, EGF-induced, beta-lactamase ratio, 5 h; at 7.69 µM (top of the series) unless noted. In a few lines: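 Cells are seeded overnight, exposed to compound titrations and an EC50 level of EGF for 5 hours at 37 °C, then loaded with CCF4 dye for 2.5 hours. Beta-lactamase activity under the AP-1 element is read as a blue/green ratio.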

For assay [3], the target named is Cytochrome P450 1A2 (Homo sapiens) (UniProt P05177). In words: p450-cyp1a2 (AID 410; calls by dose curve; note: potency is the fitted concentration of half-maximal effect). Particulars: recombinant CYP1A2, luciferin-ME demethylation, luminescence; series mostly up to 57 µM. In a few lines:
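20nM CYP1A2, 100uM Luciferin-ME (=Km), 100mM KPO4; cpd 10 min RT; +NADPH regen, 60 min RT; stop/detect 20 min; luminescence. Normalized to furafylline 57 uM = full inhibition.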

Assay [4] addresses Glucocorticoid receptor (Homo sapiens) (UniProt P04150). In words: GR-EFC Redistribution (AID 451; calls by dose curve; note: potency is the fitted concentration of half-maximal effect). Particulars: CHO-K1 GR-EFC translocation, beta-gal luminescence, 2 h. Put shortly: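 CHO-K1 cells stably expressing nuclear-localized β-gal enzyme acceptor and GR fused C-terminally to the enzyme donor fragment; ligand-driven nuclear translocation restores β-gal by complementation. Compounds titrated up to 46 uM final, 2 h at 37 °C; luminescence read.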

Assay [5] addresses Mitogen-activated protein kinase 10 (Mus musculus) (UniProt Q61831). In words: JNK3 AlphaScreen Assay (AID 530).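 Note: kinase came from lysate of stimulated human HepG2 cells; signal reports phosphorylation of biotinylated GST-cJun 1-79 at Ser73 with 10 µM ATP; % is set by controls: 0 for no effect and ±100 for the full control effect.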 The following applies: JNK3 lysate, c-Jun phosphorylation; series mostly up to 57.1 µM. In a few lines:
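Biotinylated GST-cJun(1-79) served as substrate for JNK3 in HepG2 lysates stimulated with IL-1beta and TNF-alpha. ATP was 10 uM final, pH 7.6. Ser73 phosphorylation was quantified by AlphaScreen (680 nm excitation).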
(Bead proximity is the source of the signal in Alpha formats.)

The target in assay [6] is 3',5'-cyclic-AMP phosphodiesterase 4B (Homo sapiens) (UniProt Q07343). In words: qHTS Assay for Inhibitors of PDE-IV (AID 607; active = well fitted activation curve with a large enough effect in the main read-out, with a control signal flat, not every such curve was filed as active; note: potency is the fitted concentration of half-maximal effect). The following applies: HEK293 ACTOne CNG channel cells, membrane potential fluorescence; series mostly up to 22.9 µM. Put shortly: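 The readout is membrane depolarisation from a cAMP-sensing CNG channel, detected with a potential dye at ex 535/em 590. Cells were HEK293-derived (endogenous PDE-IV) at 1000 cells/well, titrated up to 22.9 uM final.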
Chain of 3',5'-cyclic-AMP phosphodiesterase 4B (Homo sapiens) (Q07343 whole entry, looked up): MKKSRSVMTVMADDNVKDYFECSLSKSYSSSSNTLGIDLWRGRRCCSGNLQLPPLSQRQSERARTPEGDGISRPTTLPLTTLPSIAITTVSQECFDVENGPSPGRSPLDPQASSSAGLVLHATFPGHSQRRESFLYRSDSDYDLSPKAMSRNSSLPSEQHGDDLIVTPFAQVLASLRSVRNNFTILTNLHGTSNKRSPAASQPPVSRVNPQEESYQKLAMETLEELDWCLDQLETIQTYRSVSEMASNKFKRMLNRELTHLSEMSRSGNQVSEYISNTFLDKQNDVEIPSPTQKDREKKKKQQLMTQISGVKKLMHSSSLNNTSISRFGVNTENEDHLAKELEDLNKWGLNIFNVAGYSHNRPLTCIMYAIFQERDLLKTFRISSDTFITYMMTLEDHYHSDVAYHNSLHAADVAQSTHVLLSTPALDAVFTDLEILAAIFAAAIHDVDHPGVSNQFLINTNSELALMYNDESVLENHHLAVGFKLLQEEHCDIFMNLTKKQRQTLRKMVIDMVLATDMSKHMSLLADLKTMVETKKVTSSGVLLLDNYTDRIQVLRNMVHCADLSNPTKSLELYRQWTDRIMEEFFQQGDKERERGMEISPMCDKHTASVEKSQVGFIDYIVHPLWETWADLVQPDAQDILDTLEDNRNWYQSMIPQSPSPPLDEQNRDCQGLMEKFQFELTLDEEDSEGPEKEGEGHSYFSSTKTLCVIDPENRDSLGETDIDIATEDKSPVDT
(qHTS replaces the single test concentration by a dilution series.)

Assay [7] concerns the target Cytochrome P450 3A4 (Homo sapiens) (UniProt P08684). In words: qHTS Assay for Activators of Cytochrome P450 3A4 (AID 885; active = well fitted curve in the direction sought with a large enough effect; an effect the other way counts as inactive or inconclusive; note: nearly all actives have a fitted effect of over 65% in size). Particulars: recombinant CYP3A4, Luciferin-PPXE luminescence, 60 min; series mostly up to 57.1 µM. Put shortly:
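Activators are scored by enhanced luminescence from CYP3A4 conversion of luciferin-PPXE (25uM, equal to KM) to luciferin, after 60 min at RT with an NADPH-regenerating system.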

Assay [8] in a line: qHTS Assay for Lipid Storage Modulators (AID 1519; calls by dose curve). The following applies: Drosophila S3 cells, BODIPY lipid droplet/cell ratio, laser cytometry, cells loaded with oleic acid; for activity change, negative = inhibition: at 57.5 µM (top of the series). Put shortly: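 Cells seeded at 5,000 per well were treated with compounds over a concentration series and loaded with oleic acid (400 uM, as added). Lipid droplet fluorescence (488 nm excitation, 500-530 nm channel) was read by laser-scanning cytometry and normalized to 20 uM Triacsin C.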

A short description of assay [9]: Primary qHTS for small molecule stabilizers of the endoplasmic reticulum resident proteome: Secreted ER Calcium Modulated Protein (SERCaMP) assay (AID 1508630; active = well fitted curve in the direction sought with a large enough effect; an effect the other way counts as inactive or inconclusive; note: % is set by controls: 0 for no effect and ±100 for the full control effect). The following applies: SH-SY5Y GLuc-SERCaMP (Gaussia luciferase released on ER calcium loss) secretion, thapsigargin, luminescence; series mostly up to 38.4 µM. Put shortly:
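The SH-SY5Y reporter protocol was run at 3 concentrations up to 38.3 uM (primary) or 11 concentrations (follow-up): 16 h compound, 100 nM thapsigargin for 4 h, then extracellular luciferase luminescence.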

Assay [10] can be described thus: NFAT Signaling Pathway (AID 444).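 Note: carbachol stimulus at about its EC50 of 1 µM final; % is set by controls: 0 for no effect and ±100 for the full control effect.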 Particulars: Jurkat NFAT-bla M1, carbachol, beta-lactamase ratio, 5 h; at 7.69 µM (top of the series) unless noted. Put shortly: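 Jurkat cells carrying an NFAT-driven β-lactamase reporter and co-transfected muscarinic M1 receptor were treated with compound plus carbachol (1 uM final, an EC50 level) for 5 h at 37 °C. CCF4 loading followed for 1 h at RT; 460/530 nm ratio gave %activity.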

The nature of assay [11]: Stat Signaling Pathway (AID 446). Particulars: ME-180 SIE beta-lactamase reporter, IL-6 stimulated, 5 h; at 7.69 µM (top of the series) unless noted. In a few lines: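 Emission at 460 and 530 nm (excitation 405 nm) reports SIE-controlled beta-lactamase in ME-180 cells. Cells received compound with 40 pM IL-6 for 5 hrs at 37 C; data scaled between 300 pM IL-6 and 125 nM JAK-inhibitor controls.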

Assay [12] concerns the target Glucocorticoid receptor (Homo sapiens) (UniProt P04150). In words: GR-GFP Redistribution (AID 450;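 active = compounds whose dose series gives a full or clear partial fitted curve of increased nuclear translocation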; note: potency is the fitted concentration of half-maximal effect). Particulars: U2OS GR-GFP nuclear translocation, laser cytometry, 2 h.
The nature of assay [13]: Confirmation and Secondary Assay for Modulators of Hemoglobin Beta Chain Splicing at IVS2 654 locus (AID 910; active = well fitted curve in the direction sought with a large enough effect; an effect the other way counts as inactive or inconclusive;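 note: per-well total GFP intensity by laser scanning cytometry after 2-day treatment; % of control where 0% means no effect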). Particulars: HeLa EGFP-654 splicing reporter, GFP fluorescence, 48 h; series mostly up to 38.3 µM. In a few lines: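 HeLa cells stably carrying EGFP interrupted by mutant beta-globin IVS2-654 intron (CMV-driven) were treated with compound for 2 days at 37C; corrected splicing was scored as total peak GFP intensity per well (488 nm excitation, 500-520 nm emission).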

A short description of assay [14]: Confirmation and Secondary Assay for Modulators of Hemoglobin Beta Chain Splicing at IVS2 705 locus (AID 930; active = well fitted curve in the direction sought with a large enough effect; an effect the other way counts as inactive or inconclusive;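 note: HeLa cells stably expressing the EGFP-705 splicing reporter; % of control where 0% means no effect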). Particulars: HeLa EGFP-705 splicing reporter, GFP fluorescence, 48 h; series mostly up to 38.3 µM. Put shortly:
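HeLa cells stably carrying EGFP interrupted by mutant beta-globin IVS2-705 intron (CMV-driven) were seeded at 500 cells/well, treated next day with compound for 2 days at 37C; corrected splicing restores EGFP, read as total peak GFP intensity per well.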

Assay [15] addresses Ubiquitin carboxyl-terminal hydrolase 1 (Homo sapiens) (UniProt O94782). In words: Inhibitors of USP1/UAF1: Pilot qHTS (AID 504865; active = well fitted curve in the direction sought with a large enough effect; an effect the other way counts as inactive or inconclusive;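 note: rhodamine fluorescence freed from ubiquitin-rhodamine substrate followed over time; top concentration of the series differs between compounds; % is set by controls: 0 for no effect and ±100 for the full control effect; nearly all actives have a fitted effect of over 35% in size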). Particulars: purified USP1/UAF1, Ub-rhodamine cleavage fluorescence; series mostly up to 54.9 µM. In a few lines: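 In 50mM HEPES pH 7.8 containing 0.5mM EDTA, 1mM TCEP, 0.1 mg/ml BSA and 0.01% Tween-20, 1nM USP1/UAF1 is exposed to compound for 15 min, then Ub-Rho (150nM final) is added and fluorescence is read over time.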

Assay [16] is described as follows: qHTS Assay for Identification of Small Molecule Agonists for Hypoxia Response Element Signaling Pathway (AID 914; active = well fitted activation curve with a large enough effect in the signal ratio, with a control signal flat, not every such curve was filed as active; the % refers to the signal ratio; note: potency is the fitted concentration of half-maximal effect). The following applies: ME-180 (cervical carcinoma) HRE-bla reporter, beta-lactamase ratio, CoCl2, 17 h; activation: stronger effect = higher value. In a few lines:
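ME-180 cells carrying an HRE-driven beta-lactamase reporter were treated with compounds in a titration series plus an EC50 level of CoCl2 for 17 h at 37 degrees Celsius; CCF4 readout as the 460nm/530nm ratio gave AC50 values.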

The mark [17] stands for this setting: measured here: cell count channel max response.
[18] abbreviates: measured here: lipid channel max response.

Results filed as inconclusive are left out. The source made the active and inactive calls. Unless noted, calls come from the whole dose curve; as a rule, active = well fitted curve in either direction with a large enough effect (not every such curve was filed as active); inconclusive = small, poorly fitted or top-dose-only effect, or another doubt; inactive = flat fitted curve, though single readings scatter. Bounds are passed on as bounds.

Chain of Cytochrome P450 1A2 (Homo sapiens) (P05177 whole entry, looked up): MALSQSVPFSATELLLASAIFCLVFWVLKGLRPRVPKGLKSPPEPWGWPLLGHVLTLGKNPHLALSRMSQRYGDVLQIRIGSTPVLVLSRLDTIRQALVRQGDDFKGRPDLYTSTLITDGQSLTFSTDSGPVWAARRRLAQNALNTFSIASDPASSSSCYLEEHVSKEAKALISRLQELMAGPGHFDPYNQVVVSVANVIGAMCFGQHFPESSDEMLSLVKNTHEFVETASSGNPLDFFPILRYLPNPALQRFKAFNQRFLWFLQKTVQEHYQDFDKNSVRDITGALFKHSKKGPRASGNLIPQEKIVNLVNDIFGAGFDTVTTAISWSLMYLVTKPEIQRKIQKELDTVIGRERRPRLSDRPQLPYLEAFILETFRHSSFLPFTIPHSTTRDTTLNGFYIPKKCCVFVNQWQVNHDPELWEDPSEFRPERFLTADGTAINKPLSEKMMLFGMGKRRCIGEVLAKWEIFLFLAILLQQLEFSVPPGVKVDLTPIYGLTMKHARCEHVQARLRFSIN
Chain of Glucocorticoid receptor (Homo sapiens) (P04150 whole entry, looked up, the tested form may be a part): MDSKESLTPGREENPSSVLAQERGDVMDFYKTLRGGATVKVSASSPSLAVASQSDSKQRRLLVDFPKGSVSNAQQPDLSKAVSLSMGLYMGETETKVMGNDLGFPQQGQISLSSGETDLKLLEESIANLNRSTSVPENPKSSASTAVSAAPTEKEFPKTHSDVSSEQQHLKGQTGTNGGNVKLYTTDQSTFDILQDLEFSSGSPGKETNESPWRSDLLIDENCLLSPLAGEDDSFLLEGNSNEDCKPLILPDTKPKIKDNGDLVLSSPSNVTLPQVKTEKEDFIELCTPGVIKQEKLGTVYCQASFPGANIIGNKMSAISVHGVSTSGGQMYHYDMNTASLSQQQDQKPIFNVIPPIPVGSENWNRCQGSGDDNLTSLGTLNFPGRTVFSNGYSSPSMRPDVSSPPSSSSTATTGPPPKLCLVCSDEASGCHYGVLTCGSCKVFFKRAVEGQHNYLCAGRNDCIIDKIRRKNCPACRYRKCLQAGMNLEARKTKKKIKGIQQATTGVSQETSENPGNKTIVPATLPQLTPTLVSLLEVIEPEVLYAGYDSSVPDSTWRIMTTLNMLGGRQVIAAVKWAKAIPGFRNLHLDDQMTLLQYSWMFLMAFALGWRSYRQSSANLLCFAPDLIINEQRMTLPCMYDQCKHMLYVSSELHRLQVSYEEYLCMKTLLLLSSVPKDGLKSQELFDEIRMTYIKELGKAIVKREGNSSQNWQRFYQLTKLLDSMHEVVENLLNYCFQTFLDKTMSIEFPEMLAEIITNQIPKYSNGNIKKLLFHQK
Chain of Lysosomal acid glucosylceramidase (Homo sapiens) (P04062 whole entry, looked up): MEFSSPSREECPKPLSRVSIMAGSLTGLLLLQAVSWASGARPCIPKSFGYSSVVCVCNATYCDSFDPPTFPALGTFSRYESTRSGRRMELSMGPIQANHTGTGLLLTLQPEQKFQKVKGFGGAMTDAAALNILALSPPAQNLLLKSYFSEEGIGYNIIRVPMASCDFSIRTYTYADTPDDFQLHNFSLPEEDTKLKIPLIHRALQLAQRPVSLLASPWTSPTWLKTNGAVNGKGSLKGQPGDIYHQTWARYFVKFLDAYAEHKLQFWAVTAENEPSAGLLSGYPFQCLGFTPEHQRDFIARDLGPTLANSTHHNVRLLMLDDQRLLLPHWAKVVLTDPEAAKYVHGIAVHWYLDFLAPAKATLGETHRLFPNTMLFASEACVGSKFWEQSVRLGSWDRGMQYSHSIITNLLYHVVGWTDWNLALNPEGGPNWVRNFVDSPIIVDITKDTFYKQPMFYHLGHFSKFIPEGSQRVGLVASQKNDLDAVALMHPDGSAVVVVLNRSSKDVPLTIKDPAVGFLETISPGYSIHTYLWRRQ
Chain of Ubiquitin carboxyl-terminal hydrolase 1 (Homo sapiens) (O94782 whole entry, looked up): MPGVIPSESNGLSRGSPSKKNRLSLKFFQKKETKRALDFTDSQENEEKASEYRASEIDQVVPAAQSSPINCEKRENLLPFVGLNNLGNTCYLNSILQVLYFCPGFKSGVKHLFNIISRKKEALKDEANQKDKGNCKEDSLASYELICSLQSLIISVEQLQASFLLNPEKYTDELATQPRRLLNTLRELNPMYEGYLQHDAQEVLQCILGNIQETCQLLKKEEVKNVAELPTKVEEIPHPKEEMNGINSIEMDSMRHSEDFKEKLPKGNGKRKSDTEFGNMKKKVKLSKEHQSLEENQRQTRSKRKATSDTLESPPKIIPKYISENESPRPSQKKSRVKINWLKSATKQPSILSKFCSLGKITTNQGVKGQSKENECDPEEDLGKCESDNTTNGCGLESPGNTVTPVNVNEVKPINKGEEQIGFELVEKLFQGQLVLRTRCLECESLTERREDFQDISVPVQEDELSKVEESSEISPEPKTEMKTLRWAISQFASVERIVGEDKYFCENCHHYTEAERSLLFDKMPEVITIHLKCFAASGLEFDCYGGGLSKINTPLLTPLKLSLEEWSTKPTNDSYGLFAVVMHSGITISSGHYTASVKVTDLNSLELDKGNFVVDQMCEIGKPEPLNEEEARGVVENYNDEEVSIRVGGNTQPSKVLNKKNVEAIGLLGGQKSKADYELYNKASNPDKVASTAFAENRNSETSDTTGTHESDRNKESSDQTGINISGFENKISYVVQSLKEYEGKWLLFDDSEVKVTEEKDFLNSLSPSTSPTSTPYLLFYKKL
Chain of Cytochrome P450 3A4 (Homo sapiens) (P08684 whole entry, looked up): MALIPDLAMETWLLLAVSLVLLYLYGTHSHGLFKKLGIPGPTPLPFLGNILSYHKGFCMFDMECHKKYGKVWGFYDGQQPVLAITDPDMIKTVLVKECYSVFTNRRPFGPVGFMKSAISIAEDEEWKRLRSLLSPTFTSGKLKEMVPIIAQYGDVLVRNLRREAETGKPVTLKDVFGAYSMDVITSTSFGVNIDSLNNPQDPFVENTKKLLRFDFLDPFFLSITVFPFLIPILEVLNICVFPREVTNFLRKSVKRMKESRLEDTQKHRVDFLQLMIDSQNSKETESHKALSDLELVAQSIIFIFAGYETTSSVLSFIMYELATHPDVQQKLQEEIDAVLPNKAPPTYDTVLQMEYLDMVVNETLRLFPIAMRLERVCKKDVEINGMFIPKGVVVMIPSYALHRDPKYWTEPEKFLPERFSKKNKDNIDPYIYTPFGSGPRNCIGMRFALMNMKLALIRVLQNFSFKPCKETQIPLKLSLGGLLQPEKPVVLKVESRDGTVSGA

In the case of `c1ccc(-c2cccc(N3CCC4(CCNCC4)CC3)c2)cc1`, the Potency in assay [1] is > 11.4 µM (inactive); in assay [3], 15.8 µM (active); in [4], > 46 µM (inactive). Also, the activity change, negative = inhibition in assay [2] was -2.96% (inactive); in assay [8] it was 2.27% (inactive). The Potency entry in assay [5], in assay [6] and in assay [7] was “inactive” throughout. Further, the max response in assay [8] (setting [17]) is -17%; in assay [8] (setting [18]), -12.4%. Further, the outcome in assay [9] was inactive.
As for `N#Cc1ccc(CN2CC[C@@]3(CCCN(C(=O)c4cnccn4)C3)C2)cc1`, the figures for the Potency in assay [1] and in assay [4] were > 11.4 µM (inactive) and > 46 µM (inactive), respectively. The activity change, negative = inhibition in assay [2] is -8.73% (inactive); in assay [10], 1.72% (inactive); in [8] it was 2.06% (inactive). In addition, in assay [11], the activity, negative = inhibition is 4.34% (inactive). For the same compound, the Potency result in assay [5] and in [6] was “inactive” throughout. For the same compound, the max response in assay [8] (setting [17]) is 12.2%; in [8] (setting [18]) it was 18.2%. In addition, the result in [9] was inactive.
Take `CC(=O)N1CCC2(CC1)CN(c1cccc(-c3ccccc3)c1)C2`: the Potency in assay [1] is > 11.4 µM (inactive); in [4] it was > 46 µM (inactive). Also, the activity change, negative = inhibition is -4.65% (inactive) in assay [2], 16.1% (inactive) in [10] and 6.04% (inactive) in assay [8]. In addition, the activity, negative = inhibition in assay [11] was 1.02% (inactive). Besides, the Potency result in [5] and in [6] was “inactive” each time. Besides, the max response in assay [8] (setting [17]) stood at 6.96%; in assay [8] (setting [18]) it was 17.4%. Also, the outcome in assay [9] was inactive.
For `CN(C)Cc1ccccc1-c1cncnc1NCc1cccs1`, the Potency in assay [1] was > 11.4 µM (inactive); in assay [3], 25.1 µM (active); in assay [12] it was > 46 µM (inactive); in assay [4] it was > 46 µM (inactive). Besides, the results for the activity change, negative = inhibition in assay [2] and in [8] were 8.74% (inactive) and 5.02% (inactive), respectively. Moreover, the Potency result in assay [5], in [6], in assay [7], in [13] and in assay [15] was “inactive” each time. For the same compound, the outcome in assay [14] and in assay [9] was inactive. Also, the figures for the max response in assay [8] (setting [17]) and in assay [8] (setting [18]) were 16.5% and 25.4%, respectively.
Turning to `CN(C)c1ncc2nc(-c3ccc(F)cc3)c(=O)n(C3CC3)c2n1`, the Potency in assay [1] is > 11.4 µM (inactive); in assay [3], 1.58 µM (active); in assay [12], > 9.22 µM (inactive); in assay [4], > 46 µM (inactive); in assay [6] it was 2 µM (active); in assay [16], 2.51 µM (active). Besides, the activity change, negative = inhibition in assay [2] was 18.2% (inactive); in [8], 2.01% (inactive). Further, the Potency entry in [5] is “inactive”. The max response came out at 10.2% in assay [8] (setting [17]) and 13.7% in assay [8] (setting [18]). Moreover, the result in assay [9] was inactive.
Consider `O=C(c1ccncc1)N1CCC2(CCCN(c3ccccc3)C2)CC1`, for which the Potency was > 11.4 µM (inactive) in assay [1] and > 46 µM (inactive) in assay [4]. The activity change, negative = inhibition is -3.67% (inactive) in assay [2], 3.61% (inactive) in [10] and 6.76% (inactive) in [8]. For the same compound, the activity, negative = inhibition in [11] was -3.54% (inactive). Moreover, the Potency result in [5] and in assay [6] was “inactive” each time. Also, the max response in assay [8] (setting [17]) came out at 7.52%; in assay [8] (setting [18]), 17.5%. Also, in [9], the outcome was inactive.
As for `COc1ccc(CNc2ncncc2-c2ccccc2Cl)c(OC)c1`, the Potency in [1] was > 11.4 µM (inactive); in [12] it was > 46 µM (inactive); in [4] it was > 46 µM (inactive). Also, the activity change, negative = inhibition in assay [2] was -16.1% (inactive); in assay [10] it was -7% (inactive); in [8] it was 5.27% (inactive). Besides, the activity, negative = inhibition in [11] is 15.1% (inactive). In addition, the Potency entry in assay [5], in assay [6], in assay [13] and in assay [15] was “inactive” each time. The outcome in assay [14] and in [9] was inactive. In addition, the values for the max response in assay [8] (setting [17]) and in [8] (setting [18]) were -5% and 2.12%, respectively.
